# Six1-Eya2 blk: blocks human Six1 binding to Eya2; AlphaScreen GST-Six1/His-Eya2 binding, biochemical; hits give low values; actives 0.56% (n = 360,000); Q15475+O00167; activity change, % (concentration not given with the values)
# Target sequence (O00167 whole entry, looked up): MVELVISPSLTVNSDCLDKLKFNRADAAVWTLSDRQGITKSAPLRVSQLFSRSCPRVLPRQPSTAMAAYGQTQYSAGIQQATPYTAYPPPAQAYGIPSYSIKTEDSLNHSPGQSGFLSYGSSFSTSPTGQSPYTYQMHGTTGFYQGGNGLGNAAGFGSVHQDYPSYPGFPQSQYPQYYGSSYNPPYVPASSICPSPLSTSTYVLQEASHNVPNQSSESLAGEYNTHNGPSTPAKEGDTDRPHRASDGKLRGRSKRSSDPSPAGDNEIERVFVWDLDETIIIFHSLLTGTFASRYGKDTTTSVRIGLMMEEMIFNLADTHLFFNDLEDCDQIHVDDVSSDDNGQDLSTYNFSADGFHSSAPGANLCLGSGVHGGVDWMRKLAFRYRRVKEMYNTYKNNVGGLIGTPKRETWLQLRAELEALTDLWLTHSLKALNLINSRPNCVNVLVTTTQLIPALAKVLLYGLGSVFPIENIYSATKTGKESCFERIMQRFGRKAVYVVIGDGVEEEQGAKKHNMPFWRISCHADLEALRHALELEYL
# Target sequence (Q15475 whole entry, looked up): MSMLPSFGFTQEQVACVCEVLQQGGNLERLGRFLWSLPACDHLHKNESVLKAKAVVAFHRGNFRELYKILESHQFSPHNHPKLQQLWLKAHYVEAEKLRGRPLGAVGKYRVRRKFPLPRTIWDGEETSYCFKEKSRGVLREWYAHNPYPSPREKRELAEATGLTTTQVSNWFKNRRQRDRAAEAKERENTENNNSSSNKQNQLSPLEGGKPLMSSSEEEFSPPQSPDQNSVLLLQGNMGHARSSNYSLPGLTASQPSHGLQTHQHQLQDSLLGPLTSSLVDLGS
#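 Compounds are tested against tagged Six1 and Eya2 proteins bridged by glutathione donor and nickel acceptor beads; after a one-hour incubation at 37 °C without light, AlphaScreen emission is recorded.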
# pAkt inh: inhibitors of Akt phosphorylation. activity change, % for hits at 50 µM. AID 651550. actives 0.32% (n = 360,000). Neuro2A IGF-stimulated pAkt S473 HTRF, 20 min; hits give low values; in the data active means activity change below about -80%; inconclusive means mostly about -51% to -80%
#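 Single-point screen (50 µM final compound) in Neuro2A cells stimulated 20 min with 6 nM IGF at 37 deg C. After lysis, Ser473-phosphorylated Akt read by HTRF (ex 330 nm, em 615/665 nm) as the 665/615 ratio.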
# PI5P4Ka inh: PI5P4K alpha (human) kinase inhibition. P48426. PI5P4Kalpha enzyme, ADP-Glo luminescence, 60 min; hits give low values. max response, %. actives 1.2% (n = 330,000). AID 652105; active means max response of -50% or lower; inconclusive means between -30% and -50%; inactive means -30% or higher; further: value at the top dose of about 77 µM
#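 Enzyme plus substrate dispensed, test compounds pinned in, then ATP (5 microM final) added. After 60 min at RT, ADP-Glo reagent 1 for 45 min and reagent 2 for 30 min preceded luminescence imaging.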
# CtBP-E1A blk: CtBP/E1A binding inhibition; AlphaScreen GST-E1A/His-CtBP binding, 1536-well; hits give low values; activity change, % (no concentration beside the values); actives 0.49% (n = 340,000); AID 651724
#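 Protein mix (5X: 125 nM each GST-E1A, His-CtBP) was incubated with pinned compound 2 h at 37 deg C in dark, in 50 mM Tris pH 8.0 buffer with 300 mM NaCl. Glutathione donor and nickel acceptor beads followed; AlphaScreen signal read after 1 h.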
# PI4K2A block: PI4K2A (human) kinase inhibition. activity change, negative = inhibition, % at 76.9 µM. actives 0.13% (n = 420,000). purified PI4K2A, ADP-Glo luminescence, 1 h; hits give low values. Q9BTU6. AID 1346378; in the data active means activity change below about -50%; inconclusive means mostly about -30% to -49%;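 further: -100% = wells without enzyme as full effect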
#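 In this quantitative HTS, ADP production by PI4K2A was quantified luminescently after 1 h at ambient temperature; 100 microM adenosine served as plate-quality control.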
# An asterisk follows results filed as active; i = inactive; u = inconclusive; x = not tested or not shown. Rows were chosen to be rich in hits. Some 1.8% of all compounds tested hit in one or more screens of this group. Unless noted, no stated cut-off is given here; in the data, active means activity change below about -65%; inconclusive means mostly about -30% to -63%; inactive means weaker than that. Unless noted, on the % scale 0 is the no-effect control and ±100 the full control effect.
SMILES,Six1-Eya2 blk,pAkt inh,PI5P4Ka inh,CtBP-E1A blk,PI4K2A block
O=C(NCc1ccccn1)C(=O)N/N=C/c1ccccc1O,-73*,i,1,u,-3
CC(=O)c1ccc(-c2cnc3c(NC=O)cc(-c4ccc(C(=O)NC5CC5)cc4)cn23)cc1,u,i,-68*,-22,-2
Cn1nccc1C(=O)Nc1ccn(C23CC4CC(CC(C4)C2)C3)n1,-1,i,2,9,3
NC(=S)N/N=C/c1ccc(-c2ccc([N+](=O)[O-])cc2)o1,-28,i,-56*,-1,-7
Nc1nc(-c2ccc(NC(=O)c3ccco3)cc2)cs1,-15,i,-19,-13,-3
CC1(C)CC(=O)C=C(Nc2ccc(C(=O)O)cc2)C1,0,i,-6,4,-11
COc1ccc(OC)c(Nc2nc(=O)c3cccnc3s2)c1,-9,i,-89*,-15,-22
O=C(NCc1ccc(F)cc1)C1CCCN(c2ncnc3onc(-c4ccc(F)cc4)c23)C1 (configuration not stated),x,x,x,x,-2
COc1cccc(OCc2cc(C(=O)N(C)Cc3nc4ccccc4[nH]3)no2)c1,-5,i,-3,-7,-2
CCC(CC)C(=O)Nc1nnc(CCc2ccccc2)s1,7,i,-1,0,4
CCc1ccc(NC(=O)c2cnn3ccccc23)cc1,3,i,u,-1,u
COCCSc1ccccc1C(=O)Nc1nccs1,6,i,x,4,-1
CCc1ccc(N=C2NC(=O)/C(=C/c3cc(OC)c(O)c(OC)c3)S2)cc1,-8,i,-54*,x,-4
CCCCOc1ccc(-c2c(C(=O)Nc3ccccc3)c(C)[nH]c(=S)c2C#N)cc1,3,i,-53*,0,-5
CCOc1ccccc1C1C(C#N)=C(N)SC(N)=C1C#N,-6,u,u,3,3
O=c1[nH]nc(SCc2nnc(-c3ccc([N+](=O)[O-])cc3)o2)n1C1CCCCC1,-4,i,2,0,-4
O=Cc1ccc(C(=O)OCC(=O)NCc2ccco2)cc1,-8,i,-53*,7,-2
O=C(/C=C/c1ccc(O)cc1)c1ccccc1,0,i,-8,3,-75*
C[C@H](NC(=O)c1nc[nH]c1C(=O)NCCCCCNC(=O)OC(C)(C)C)c1ccccc1,-1,i,6,2,-1
CCNC(=S)N(Cc1c(C)noc1C)c1ccccc1,10,i,1,9,-5
CCOc1ccc2nc(NC(=O)c3ccoc3C)sc2c1,-7,i,u,-10,-83*
CN(C)S(=O)(=O)c1cccc(NC(=O)CSc2cccc3cccnc23)c1,-91*,i,6,-91*,-10
Nc1nnc(CC(=O)N/N=C\c2cc([N+](=O)[O-])ccc2O)s1,-92*,i,-23,-91*,-2
COc1ccc(OC)c(NC(=O)COC(=O)CNC(=O)c2ccc(OC)c(OC)c2)c1,-1,x,-1,2,1
CCOc1ccc(/C=C/c2nc3ccccc3n2S(=O)(=O)c2ccc(Br)cc2)cc1,x,x,x,x,-13
Cc1cccc(N2CC(C(=O)Nc3nnc(SCC(=O)Nc4nccs4)s3)CC2=O)c1 (configuration not stated),7,i,u,-9,18
O=[N+]([O-])c1ccc2c(c1)N([O-])C1(CCCCC1)[N+]2=O,-12,i,-51*,-5,-14
Cc1ccc(C(=O)c2coc3c2C(=O)C(=O)c2ccccc2-3)cc1,-7,i,x,-8,-7
O=C(COc1ccc2c(c1)CCC2)Nc1ccccn1,0,i,-15,-1,-62*
